Reference: PubChem BioAssay (NCATS)
Inconclusive results are not listed. Where a call stands in place of a potency, no number is given. A structure can be active in one record and inactive in another. Calls of active or inactive are those of the source. Calls follow the shape of the dose curve; as a rule, active = well fitted curve in the direction sought with a large enough effect; inconclusive = small, poorly fitted or top-dose-only effect, or another doubt; inactive = no such curve, though single readings can be large; an effect the other way counts as inactive or inconclusive.

Tests used:
[1] = Quantitative highthroughput screen to assess conditional lethalithy of NOMO1 cells grown in RPMI1640 with untreated serum (RPMI+s) (AID 1963876); also: nearly all actives have a fitted effect of over 35% in size
Outline: (§1)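 Each medium arm—HPLM with 10% dialyzed FBS, or RPMI1640 with 5 mM glucose and 10% untreated or dialyzed FBS—was screened against an 11-point, 3-fold compound titration for 48 h at 37 °C, with CellTiter-Glo luminescence as endpoint.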

[2] = Quantitative highthroughput screen to assess conditional lethalithy of NOMO1 cells grown in RPMI1640 with dialyzed fetal bovine serum (RPMI+ds) (AID 1963877); also: nearly all actives have a fitted effect of over 30% in size; as to viability: series mostly up to about 46 µM
Outline: as §1

[3] = Quantitative highthroughput screen to assess conditional lethalithy of NOMO1 cells grown in Human Plasma-Like Medium with dialyzed fetal bovine serum (HPLM+ds) (AID 1963878); also: nearly all actives have a fitted effect of over 35% in size
Outline: as §1

[4] = Quantitative highthroughput screen to assess conditional lethalithy of P12 Ichikawa cells grown in Human Plasma-Like Medium with dialyzed fetal bovine serum (HPLM+ds) (AID 1963879); settings: Potency: viability; also: nearly all actives have a fitted effect of over 35% in size; as to viability: series mostly up to about 46 µM
Outline: as §1

[5] = Quantitative highthroughput screen to assess conditional lethalithy of P12 Ichikawa cells grown in RPMI1640 with dialyzed fetal bovine serum (RPMI+ds) (AID 1963880); settings: Potency: P12-Ichikawa viability; also: nearly all actives have a fitted effect of over 35% in size
Outline: as §1

[6] = Quantitative highthroughput screen to assess conditional lethalithy of P12 Ichikawa cells grown in RPMI1640 with untreated serum (RPMI+s) (AID 1963881); settings: Potency: viability; also: nearly all actives have a fitted effect of over 35% in size; as to viability: series mostly up to about 46 µM
Outline: as §1

[7] = Quantitative highthroughput screen to assess conditional lethalithy of SEM cells grown in Human Plasma-Like Medium with dialyzed fetal bovine serum (HPLM+ds) (AID 1963882); also: nearly all actives have a fitted effect of over 35% in size; as to viability: series mostly up to about 46 µM
Outline: as §1

[8] = Quantitative highthroughput screen to assess conditional lethalithy of SEM cells grown in RPMI1640 with unreated serum (RPMI+s) (AID 1963883); also: nearly all actives have a fitted effect of over 35% in size
Outline: as §1

[9] = Quantitative highthroughput screen to assess conditional lethalithy of SEM cells grown in RPMI1640 with dialyzed fetal bovine serum (RPMI+ds) (AID 1963884); also: nearly all actives have a fitted effect of over 35% in size; as to viability: series mostly up to about 46 µM
Outline: as §1
Potency is read from the fitted curve at half-maximal effect.

CC(C)CN(C[C@H](O)[C@H](Cc1ccccc1)NC(=O)O[C@H]1CCOC1)S(=O)(=O)c1ccc(N)cc1
Potency [1]: inactive | Potency [2]: inactive | Potency [3]: inactive

O=C(NCc1ccccc1)[C@H](Cc1ccccc1)NC(=O)[C@@H]1O[C@@H]1C(=O)NCCc1ccc(O)cc1
Potency [1]: inactive | Potency [2]: inactive | Potency [3]: inactive | Potency [4]: inactive | Potency [5]: inactive | Potency [6]: inactive | Potency [7]: inactive

CO[C@H]1/C=C\O[C@@]2(C)Oc3c(C)c(O)c4c(O)c(c(C=NN5CCN(C6CCCC6)CC5)c(O)c4c3C2=O)NC(=O)C(C)=CC=C[C@H](C)[C@H](O)[C@@H](C)[C@@H](O)[C@@H](C)[C@H](OC(C)=O)[C@H]1C
Potency [1]: 1660 nM (active) | Potency [2]: 2.64 µM (active) | Potency [3]: 2350 nM (active) | Potency [4]: 2640 nM (active) | Potency [5]: 2640 nM (active)

O=c1ccn([C@@H]2O[C@H](CO)[C@H](O)[C@H]2O)c(=O)[nH]1
Potency [1]: inactive | Potency [2]: inactive | Potency [3]: inactive | Potency [4]: inactive | Potency [5]: inactive | Potency [6]: inactive | Potency [7]: inactive

CN[C@@H]1C[C@H]2O[C@@](C)([C@H]1OC)n1c3ccccc3c3c4c(c5c6ccccc6n2c5c31)C(=O)N[C@H]4O
Potency [1]: 833 nM (active) | Potency [2]: 1.05 µM (active) | Potency [3]: 590 nM (active) | Potency [4]: 743 nM (active) | Potency [5]: 590 nM (active) | Potency [6]: 418 nM (active) | Potency [7]: 332 nM (active) | Potency [8]: 332 nM (active)

CC(=O)O[C@]1(C(C)=O)CC[C@H]2[C@@H]3C=C(C)C4=CC(=O)CC[C@]4(C)[C@@H]3CC[C@@]21C
Potency [1]: inactive | Potency [2]: inactive | Potency [3]: inactive | Potency [4]: inactive | Potency [5]: inactive | Potency [6]: inactive | Potency [7]: inactive | Potency [8]: inactive | Potency [9]: inactive

CC(C)c1nc(CN(C)C(=O)N[C@H](C(=O)N[C@@H](Cc2ccccc2)C[C@H](O)[C@H](Cc2ccccc2)NC(=O)OCc2cncs2)C(C)C)cs1
Potency [1]: inactive | Potency [2]: inactive | Potency [3]: inactive | Potency [4]: inactive | Potency [5]: inactive | Potency [6]: inactive | Potency [7]: inactive | Potency [8]: inactive

CC(C=CC(=O)NO)=C[C@@H](C)C(=O)c1ccc(N(C)C)cc1
Potency [1]: 2090 nM (active) | Potency [2]: 1.87 µM (active) | Potency [3]: 1660 nM (active) | Potency [4]: 1480 nM (active) | Potency [5]: 1180 nM (active) | Potency [6]: 1180 nM (active) | Potency [7]: 590 nM (active) | Potency [8]: 662 nM (active) | Potency [9]: 590 nM (active)

CC(C=CC1=C(C)CCCC1(C)C)=CC=CC(C)=CC(=O)O
Potency [1]: inactive | Potency [2]: 833 nM (active) and inactive | Potency [3]: inactive | Potency [4]: inactive | Potency [5]: inactive | Potency [6]: inactive | Potency [7]: inactive | Potency [8]: inactive

COc1cccc2c1C(=O)c1c(O)c3c(c(O)c1C2=O)C[C@@](O)(C(C)=O)C[C@H]3O[C@H]1C[C@H](N)[C@H](O)[C@H](C)O1
Potency [1]: 264 nM (active) | Potency [2]: 0.235 µM (active) | Potency [3]: 264 nM (active) | Potency [4]: 264 nM (active) | Potency [5]: 209 nM (active) | Potency [6]: 209 nM (active) | Potency [7]: 83.3 nM (active) | Potency [8]: 46.9 nM (active)

NC1CCC(Nc2nc(Nc3ccc(C(=O)N4CCCCC4)cc3)c3ncn(-c4cccc(F)c4)c3n2)CC1 (configuration not stated)
Potency [1]: inactive | Potency [2]: inactive | Potency [3]: inactive | Potency [4]: inactive | Potency [5]: inactive | Potency [6]: inactive | Potency [7]: inactive | Potency [8]: inactive | Potency [9]: inactive

C[C@@H](Cc1cc2c(c(C(N)=O)c1)N(CCCO)CC2)NCCOc1ccccc1OCC(F)(F)F
Potency [1]: inactive | Potency [2]: inactive | Potency [3]: inactive | Potency [4]: inactive | Potency [5]: inactive | Potency [6]: inactive | Potency [7]: inactive | Potency [8]: inactive | Potency [9]: inactive

CCN(CC)CCNC(=O)c1c(C)[nH]c(C=C2C(=O)Nc3ccc(F)cc32)c1C
Potency [1]: 303 nM (active) | Potency [2]: 0.303 µM (active) | Potency [3]: 171 nM (active) | Potency [4]: 270 nM (active) | Potency [5]: 340 nM (active) | Potency [6]: 481 nM (active)

O=C(NNC(=O)c1ccc(CNS(=O)(=O)c2ccc(F)c(Cl)c2)cc1)c1ccccc1
Potency [1]: inactive | Potency [2]: inactive | Potency [3]: inactive | Potency [4]: inactive | Potency [5]: inactive | Potency [6]: inactive | Potency [7]: inactive | Potency [8]: inactive

O=C(C=Cc1c(C(=O)O)[nH]c2cc(Cl)cc(Cl)c12)Nc1ccccc1
Potency [1]: inactive | Potency [2]: inactive | Potency [3]: inactive | Potency [4]: inactive | Potency [5]: inactive | Potency [6]: inactive

CC1(C)CC(O)CC(C)(C)N1[O]
Potency [1]: inactive | Potency [2]: inactive | Potency [3]: inactive | Potency [4]: inactive | Potency [5]: inactive | Potency [6]: inactive | Potency [7]: inactive | Potency [8]: inactive | Potency [9]: inactive

Fc1ccc(C(c2ccc(F)cc2)N2CCN(CC=Cc3ccccc3)CC2)cc1
Potency [1]: inactive | Potency [2]: inactive | Potency [3]: inactive | Potency [4]: inactive | Potency [5]: inactive | Potency [6]: inactive | Potency [7]: inactive | Potency [8]: inactive

CCOc1cc(C=C2C(=O)N(c3ccccc3)N=C2C)cc(Cl)c1OCC(=O)OC
Potency [1]: inactive | Potency [2]: inactive | Potency [3]: inactive | Potency [4]: inactive | Potency [5]: inactive | Potency [6]: inactive

COc1ccnc2[nH]cc(C(=O)C(=O)N3CCN(C(=O)c4ccccc4)C[C@@H]3C)c12
Potency [1]: inactive | Potency [2]: inactive | Potency [3]: inactive | Potency [4]: inactive | Potency [5]: inactive | Potency [6]: inactive | Potency [7]: inactive | Potency [8]: inactive | Potency [9]: inactive

CC(=O)N1CCN(c2ccc(OC[C@H]3CO[C@](Cn4ccnc4)(c4ccc(Cl)cc4Cl)O3)cc2)CC1
Potency [1]: inactive | Potency [2]: inactive | Potency [3]: inactive

CS[C@H]1SC[C@@H]2C(=O)N(C)[C@H](C(C)C)C(=O)OC[C@H](NC(=O)c3cnc4ccccc4n3)C(=O)N[C@H](C)C(=O)N(C)[C@@H]1C(=O)N(C)[C@H](C(C)C)C(=O)OC[C@H](NC(=O)c1cnc3ccccc3n1)C(=O)N[C@H](C)C(=O)N2C
Potency [1]: 20.9 nM (active) | Potency [2]: 0.0209 µM (active) | Potency [3]: 14.8 nM (active) | Potency [4]: 20.9 nM (active) | Potency [5]: 10.5 nM (active) | Potency [6]: 14.8 nM (active) | Potency [7]: 3.7 nM (active) | Potency [8]: 2.6 nM (active)

Nc1ncnc2c1ncn2[C@@H]1O[C@@H](CO)[C@H](O)[C@H]1O
Potency [1]: inactive | Potency [2]: inactive | Potency [3]: inactive | Potency [4]: inactive | Potency [5]: inactive | Potency [6]: inactive

C[C@]12CC[C@@H]3c4ccc(O)cc4CC[C@H]3[C@H]1C[C@@H](O)[C@H]2O
Potency [1]: inactive | Potency [2]: inactive | Potency [3]: inactive | Potency [4]: inactive | Potency [5]: inactive | Potency [6]: inactive | Potency [7]: inactive | Potency [8]: inactive | Potency [9]: inactive

CC(C)c1onc(-c2c(Cl)cccc2Cl)c1COc1ccc(C=Cc2cccc(C(=O)O)c2)c(Cl)c1
Potency [1]: inactive | Potency [2]: inactive | Potency [3]: inactive | Potency [4]: inactive | Potency [5]: inactive | Potency [6]: inactive | Potency [7]: inactive | Potency [8]: inactive | Potency [9]: inactive
